# Reference: PubChem BioAssay (EPA / NIEHS)
# Several values for one entry are separate records, joined by “and”; a condition that tells them apart may be missing. Equal entries are not always repeated. Records with an inconclusive call do not appear. Where a structure was tested more than once in an assay, its records may differ in their call. Activity calls are given as the source filed them. How the source made its calls: active means hit-call score of the fitted dose curve at least 0.9, where 1 is the maximum; inconclusive means response in the unintended direction; inactive means score below 0.9.
# Read-out: Cytochrome P450 3A4 (Homo sapiens) (UniProt P08684)
# Assay: CLD_CYP3A4_24hr: CellzDirect (CLD) Gene Expression Assay for xenobiotic metabolism (CYP3A4) at 24 hours (AID 2283689)
# Procedure: CLD_24hr is a cell-based, multiplexed-readout assay that uses hepatocyte, a human liver primary cell, with measurements taken at 24 hours after chemical dosing in a 96-well plate.CLD_CYP3A4_24hr is one of 16 assay component(s) measured or calculated from the CLD_24hr assay. It is designed to make measurements of mRNA induction, a form of inducible reporter, as detected with chemiluminescence signals by Quantitative Nuclease Protection Assay (qNPA) technology.Data from the assay component CLD_CYP3A4_24hr was analyzed at the endpoint, CLD_CYP3A4_24hr, in the positive analysis fitting direction relative to DMSO as the negative control and baseline of activity. Using a type of inducible reporter, gain-of-signal activity can be used to understand changes in the reporter gene as they relate to the gene CYP3A4. Furthermore, this assay endpoint can be referred to as a primary readout. To generalize the intended target to other relatable targets, this assay endpoint is annotated to the cyp intended target family, where subfamily is xenobiotic metabolism.
# Human hepatocyte cultures were treated daily for two consecutive days with fresh dosing solutions containing appropriate concentrations of the 320 ToxCast chemicals (chemical identities were blinded to CellzDirect and other ToxCast collaborators), vehicle control (0.2% DMSO), and positive control inducers as summarized in Table 1. Due to the large number of treatment groups and chemicals examined, the ToxCast chemicals were divided into two groups (spanning two independent cultures of hepatocytes from separate donor preparations (Hu778: ToxCast plates 1 and 2; Hu776: ToxCast plates 3 and 4). Each preparation of human hepatocyte cultures was treated with respective vehicle control, medium only control, set of six positive controls/reference chemicals for the five hepatic receptor pathways, and a subset of eight of the ToxCast chemicals (indoxacarb, pyrithiobac-sodium, norflurazon, cyhalofop-butyl, methomyl, thiram, acetochlor, and propiconazole). These replicate data, coupled with internal replicates designed within the blinded ToxCast chemical library, provided additional data to evaluate interindividual differences between hepatocyte preparations and their potential impact on chemical profiles.Cell morphology and integrity were evaluated using phase-contrast microscopy as an indicator of hepatocyte cell health (Tyson & Green, 1987). Cultures for each treatment group (i.e., media, vehicle [0.2% DMSO], positive control inducers [multiple concentrations], and the ToxCast chemicals [multiple concentrations]) were observed and cell morphology was assessed relative to vehicle control cultures at each harvest time point (0, 6, 24, or 48 h). […] Images were evaluated at the conclusion of the study to assess changes in cell integrity and account for the effects of chemical exposure on uncharacteristic changes in concentration-dependent gene expression profiles. The results from these determinations of apparent cytotoxicity were annotated (yes/no) alongside the corresponding qNPA data for reference.At the conclusion of each treatment period, hepatocyte cultures (96-well) were washed with 1 volume of HBSS, lysed by addition of 25 ul ArrayPlate lysis buffer (HTG, Tucson, AZ), and 70 ul/well of Denaturation Oil, denatured by incubation at 95C for 10 min, and frozen at approximately -70C until analysis by nuclease protection assay (qNPA) (Roberts et al., 2007). For qNPA analysis, cell lysates were thawed at 50C for approximately 30 min, qNPA probes were added, and samples were incubated at 95C for 10 min to begin the detection process by denaturing the target RNA, dissociating the duplexes and secondary structure hybridization. At the conclusion of the hybridization period, S1 nuclease reagent was added to each sample to digest all nonprotected nucleotides at 50C for 60-90 min. […]
# Chain of Cytochrome P450 3A4 (Homo sapiens) (P08684 whole entry, looked up): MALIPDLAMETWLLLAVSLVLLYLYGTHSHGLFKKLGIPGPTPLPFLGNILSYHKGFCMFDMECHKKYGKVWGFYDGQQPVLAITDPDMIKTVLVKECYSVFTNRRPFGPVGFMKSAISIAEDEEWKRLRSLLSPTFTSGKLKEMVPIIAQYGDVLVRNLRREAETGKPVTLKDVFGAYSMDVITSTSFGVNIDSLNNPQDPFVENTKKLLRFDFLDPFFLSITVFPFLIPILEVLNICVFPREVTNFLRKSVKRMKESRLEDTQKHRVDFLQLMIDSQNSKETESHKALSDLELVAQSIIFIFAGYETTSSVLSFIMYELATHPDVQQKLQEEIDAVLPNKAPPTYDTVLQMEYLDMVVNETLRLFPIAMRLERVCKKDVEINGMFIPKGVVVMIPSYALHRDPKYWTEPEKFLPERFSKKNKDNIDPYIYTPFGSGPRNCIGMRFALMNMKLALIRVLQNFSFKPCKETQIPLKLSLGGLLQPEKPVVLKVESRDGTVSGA
Structure (SMILES),outcome,AC50
COc1nc(C)nc(NC(=O)NS(=O)(=O)c2ccccc2CCC(F)(F)F)n1,inactive,36.7 µM (active) and 5.29 µM (active)
N#Cc1nn(-c2c(Cl)cc(C(F)(F)F)cc2Cl)c(N)c1S(=O)C(F)(F)F (stereo not given),–,1.89 µM (active)
CC(C)Oc1cc(-n2nc(C(C)(C)C)oc2=O)c(Cl)cc1Cl,–,1.9 µM (active)
CCOC(=O)C(Cl)Cc1cc(-n2nc(C)n(C(F)F)c2=O)c(F)cc1Cl (stereo not given),–,20 µM (active)
CCCCNC(=O)OCC#CI,inactive,–
COc1nc(C)nc(NC(=O)NS(=O)(=O)c2ccccc2Cl)n1,inactive,–
N#CC(CCc1ccc(Cl)cc1)(Cn1cncn1)c1ccccc1 (stereo not given),–,1.9 µM (active)
CC(C)C1(C)N=C(c2nc3ccccc3cc2C(=O)O)NC1=O (stereo not given),inactive,–
CCOP(=S)(OCC)SCn1c(=O)oc2cc(Cl)ccc21,inactive,–
Oc1ccccc1-c1ccccc1,inactive,–
COC(=O)C(C)Oc1ccc(Oc2ccc(Cl)cc2Cl)cc1 (stereo not given),inactive,5.43 µM (active)
C=CC1(C)OC(=O)N(c2cc(Cl)cc(Cl)c2)C1=O (stereo not given),inactive,–
Cc1ccc(-c2c(Cl)nc(C#N)n2S(=O)(=O)N(C)C)cc1,inactive,–
CCOC(=O)CC(SP(=S)(OC)OC)C(=O)OCC (stereo not given),inactive,–
COC(=O)c1ccccc1C(=O)OC,inactive,–
CCON=C(CC)C1=C(O)CC(c2c(C)cc(C)cc2C)CC1=O (stereo not given),inactive,–
Cc1cc(Cl)ccc1OCC(=O)O,inactive,–
CN(C)C(=S)SSC(=S)N(C)C,inactive,–
Cc1c(F)c(F)c(COC(=O)C2C(/C=C(\Cl)C(F)(F)F)C2(C)C)c(F)c1F (stereo not given),–,5.74 µM (active)

Structure (SMILES),outcome,AC50
O=C(Nc1ccccc1)Nc1ccnc(Cl)c1,inactive,–
COC(=O)N(OC)c1ccccc1COc1ccn(-c2ccc(Cl)cc2)n1,–,3.73 µM (active)
COc1nc(NC(C)C)nc(NC(C)C)n1,–,1.9 µM (active)
CC(C)(C)c1ccc(CSc2cnn(C(C)(C)C)c(=O)c2Cl)cc1,–,39.3 µM (active)
CC1=C(C(=O)Nc2ccccc2)SCCO1,–,6.76 µM (active)
COP(=S)(OC)Oc1nc(Cl)c(Cl)cc1Cl,–,3.97 µM (active)
CCCC1COC(Cn2cncn2)(c2ccc(Cl)cc2Cl)O1 (stereo not given),–,1.59 µM (active)
OC(c1ccc(Cl)cc1)(c1cncnc1)c1ccccc1Cl (stereo not given),–,0.542 µM (active)
CCc1nn(C)c(C(=O)NCc2ccc(C(C)(C)C)cc2)c1Cl,–,20 µM (active)
O=C(O)COc1nc(Cl)c(Cl)cc1Cl,inactive,–
CCNc1nc(Cl)nc(NC(C)C)n1,–,20 µM (active)
CON(C)C(=O)Nc1ccc(Cl)c(Cl)c1,inactive,–
O=C(O)c1nc(Cl)ccc1Cl,inactive,–
COc1cnc(OC)n2nc(NS(=O)(=O)c3c(OCC(F)F)cccc3C(F)(F)F)nc12,–,2.42 µM (active)
CC1COC(Cn2cncn2)(c2ccc(Oc3ccc(Cl)cc3)cc2Cl)O1 (stereo not given),–,1.9 µM (active)
CCCCOC(=O)c1ccccc1C(=O)OCCCC,inactive,–
CNC(=O)ON=CC(C)(C)SC,inactive,–
CCOc1cc(Oc2ccc(C(F)(F)F)cc2Cl)ccc1[N+](=O)[O-],–,20 µM (active)
C#CCOS(=O)OC1CCCCC1Oc1ccc(C(C)(C)C)cc1 (stereo not given),–,1.89 µM (active)
